Assay [1] can be described thus: NCI Yeast Anticancer Drug Screen. Data for the rad50 strain (AID 155).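 Also: 0% = growth of vehicle-only cultures of the same strain.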 To be noted: S. cerevisiae rad50 strain growth inhibition, active compounds read high. Put shortly:
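Compounds were tested on a yeast strain with an engineered DNA damage repair alteration; the reported value is growth inhibition normalised to vehicle treatment.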

A short description of assay [2]: NCI Yeast Anticancer Drug Screen. Data for the mec2-1 strain (AID 157). To be noted: S. cerevisiae mec2-1 strain, active compounds read high. Put shortly:
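Yeast mec2-1 mutant treated with compound. Readout: growth inhibition vs vehicle controls.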

The nature of assay [3]: NCI Yeast Anticancer Drug Screen. Data for the sgs1 mgt1 strain (AID 161).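 Also: 0% = growth of cultures given vehicle only.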 The following applies: S. cerevisiae sgs1 mgt1 strain, active compounds read high. Put shortly: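 Inhibition of yeast growth, normalised to vehicle-treated controls, is reported for a strain bearing genetic alterations in DNA damage repair.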
Assay [4] is described as follows: NCI Yeast Anticancer Drug Screen. Data for the cln2 rad14 strain (AID 165).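 Also: 0% = growth equal to vehicle treated cultures.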 The following applies: S. cerevisiae cln2 rad14 strain, active compounds read high. Put shortly:
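cln2 rad14 yeast strain; compound exposure; growth inhibition read vs vehicle controls.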

Assay [5] in a line: NCI Yeast Anticancer Drug Screen. Data for the bub3 strain (AID 167). To be noted: S. cerevisiae bub3 mutant strain, active compounds read high. In outline: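 Growth of a checkpoint-deficient yeast mutant is measured after compound exposure. Values represent inhibition relative to vehicle.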
Assay [6] can be described thus: NCI Yeast Anticancer Drug Screen. Data for the mlh1 rad18 strain (AID 175). To be noted: S. cerevisiae mlh1 rad18 strain growth inhibition, active compounds read high. Put shortly: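 Yeast w/ defined DNA-repair lesions; compound exposure; growth vs vehicle controls → % inhibition.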
[7] abbreviates: at 5.0 µM (retest, dose inferred, filed as 0.5).
[8] abbreviates: at 50.0 µM (retest, dose inferred, filed as 5.0).

This is part of a sample that, as a whole, favours compounds with a hit. Of some 79,000 tested, about 15% had one in any assay. Unmarked numbers belong to inactive results. Activity calls are given as the source filed them. Rule as the data show it: active = growth inhibition above about 70%; inactive = the rest.

This note sets out measurements from PubChem BioAssay (NCI).

`CCCCCCCCCCCCCCC[N+]1(CC)CCCCC1`: the growth inhibition in assay [1] (setting [7]) is 99% (active); in assay [1] (setting [8]), 99% (active); in assay [1] (at 50.0 µM) it was 90.3% (active); in assay [2] (setting [7]), 97% (active); in assay [2] (setting [8]), 99% (active); in assay [2] (at 50.0 µM), 90.8% (active). Moreover, the growth inhibition in assay [3] (setting [7]) is 99% (active); in assay [3] (setting [8]), 99% (active); in assay [3] (at 50.0 µM) it was 91.7% (active); in assay [4] (setting [7]) it was 99% (active); in assay [4] (setting [8]), 99% (active); in assay [4] (at 50.0 µM), 90% (active). In addition, the growth inhibition was 98% (active) in assay [5] (setting [7]); 99% (active) in assay [5] (setting [8]); 90.5% (active) in assay [5] (at 50.0 µM); 98% (active) in assay [6] (setting [7]); 99% (active) in assay [6] (setting [8]); 89.2% (active) in assay [6] (at 50.0 µM).
Consider `CCCC(C)C/C(C)=C\C(C)(C)C1CC(=O)N(CC)C1=O` (stereo not given), for which the growth inhibition was -3% in assay [1] (setting [7]); 90% (active) in assay [1] (setting [8]); 20.3% in assay [1] (at 50.0 µM); -1% in assay [2] (setting [7]); 89% (active) in assay [2] (setting [8]); 80.7% (active) in assay [2] (at 50.0 µM). Moreover, the growth inhibition in assay [3] (setting [7]) was -3%; in assay [3] (setting [8]) it was 54%; in assay [3] (at 50.0 µM), 72.7% (active); in assay [4] (setting [7]) it was 4%; in assay [4] (setting [8]) it was 92% (active); in assay [4] (at 50.0 µM) it was 83.8% (active). The growth inhibition in assay [5] (setting [7]) is 4%; in assay [5] (setting [8]), 95% (active); in assay [5] (at 50.0 µM) it was 70.9% (active); in assay [6] (setting [7]), -3%; in assay [6] (setting [8]) it was 98% (active); in assay [6] (at 50.0 µM), 60.9%.
As for `O=C(Oc1ccc(O)c2ccccc12)c1ccccc1`, the growth inhibition in assay [1] (setting [7]) was 0%; in assay [1] (setting [8]) it was 2%; in assay [1] (at 50.0 µM) it was 98.7% (active); in assay [2] (setting [7]), -3%; in assay [2] (setting [8]) it was 6%; in assay [2] (at 50.0 µM) it was 98.6% (active). For the same molecule, the growth inhibition in assay [3] (setting [7]) is 1%; in assay [3] (setting [8]) it was -16%; in assay [3] (at 50.0 µM) it was 98.3% (active); in assay [4] (setting [7]), -7%; in assay [4] (setting [8]) it was -5%; in assay [4] (at 50.0 µM) it was 98.5% (active). Besides, the growth inhibition in assay [5] (setting [7]) was -5%; in assay [5] (setting [8]) it was 5%; in assay [5] (at 50.0 µM), 98.5% (active); in assay [6] (setting [7]), -7%; in assay [6] (setting [8]) it was 7%; in assay [6] (at 50.0 µM) it was 97.2% (active).
`CC1(C)CC[C@]2(C(=O)O)CC[C@]3(C)C(=CC[C@@H]4[C@@]5(C)C[C@H](O)[C@H](O)[C@@](C)(C(=O)O)[C@@H]5CC[C@]43C)[C@@H]2C1`: the growth inhibition in assay [1] (setting [7]) was 100% (active); in assay [1] (setting [8]), 99% (active); in assay [1] (at 50.0 µM), 91.2% (active); in assay [2] (setting [7]) it was 100% (active); in assay [2] (setting [8]), 100% (active); in assay [2] (at 50.0 µM), 94.1% (active). The growth inhibition in assay [3] (setting [7]) was 99% (active); in assay [3] (setting [8]), 99% (active); in assay [3] (at 50.0 µM) it was 92.7% (active); in assay [4] (setting [7]) it was 99% (active); in assay [4] (setting [8]), 99% (active); in assay [4] (at 50.0 µM) it was 92% (active). In addition, the growth inhibition in assay [5] (setting [7]) was 99% (active); in assay [5] (setting [8]) it was 99% (active); in assay [5] (at 50.0 µM) it was 92% (active); in assay [6] (setting [7]), 100% (active); in assay [6] (setting [8]), 100% (active); in assay [6] (at 50.0 µM), 88.7% (active).
Take `Cc1cc(N(CCOS(C)(=O)=O)CCOS(C)(=O)=O)ccc1C=Nc1cc(Br)c(O)c(Br)c1`: the growth inhibition in assay [1] (setting [7]) was 4%; in assay [1] (setting [8]), 71% (active); in assay [1] (at 50.0 µM) it was 82.5% (active); in assay [2] (setting [7]), -93%; in assay [2] (setting [8]) it was 63%; in assay [2] (at 50.0 µM), 72.6% (active). Moreover, the growth inhibition in assay [3] (setting [7]) was 2%; in assay [3] (setting [8]), 53%; in assay [3] (at 50.0 µM) it was 84.2% (active); in assay [4] (setting [7]), 4%; in assay [4] (setting [8]), 43%; in assay [4] (at 50.0 µM) it was 50.4%. Also, the growth inhibition in assay [5] (setting [7]) was 2%; in assay [5] (setting [8]), 24%; in assay [5] (at 50.0 µM) it was 21.1%; in assay [6] (setting [7]) it was 22%; in assay [6] (setting [8]) it was 91% (active); in assay [6] (at 50.0 µM), 95.8% (active).
With `CN(C)C=NCCNc1ccc([N+](=O)[O-])cn1`, the growth inhibition in assay [1] (setting [7]) is -154%; in assay [1] (setting [8]), -166%; in assay [1] (at 50.0 µM) it was 4.4%; in assay [2] (setting [7]), -49%; in assay [2] (setting [8]), -57%; in assay [2] (at 50.0 µM) it was 4.2%. The growth inhibition in assay [3] (setting [7]) is -62%; in assay [3] (setting [8]), -66%; in assay [3] (at 50.0 µM) it was -6.6%; in assay [4] (setting [7]) it was -46%; in assay [4] (setting [8]), -59%; in assay [4] (at 50.0 µM), 24.5%. The growth inhibition was -70% in assay [5] (setting [7]); -77% in assay [5] (setting [8]); 19.8% in assay [5] (at 50.0 µM); -139% in assay [6] (setting [7]); -120% in assay [6] (setting [8]); 3.6% in assay [6] (at 50.0 µM).
As to `CC(C)COC(=O)c1ccc(N=Cc2ccc(C=Nc3ccc(C(=O)OCC(C)C)cc3)cc2)cc1`, the growth inhibition in assay [1] (setting [7]) is 25%; in assay [1] (setting [8]) it was 25%; in assay [1] (at 50.0 µM) it was 31.6%; in assay [2] (setting [7]), 16%; in assay [2] (setting [8]), 16%; in assay [2] (at 50.0 µM), -34.1%. Further, the growth inhibition in assay [3] (setting [7]) is 14%; in assay [3] (setting [8]), 14%; in assay [3] (at 50.0 µM), -10.2%; in assay [4] (setting [7]) it was 7%; in assay [4] (setting [8]), 7%; in assay [4] (at 50.0 µM), 1.75%. Moreover, the growth inhibition in assay [5] (setting [7]) was 9%; in assay [5] (setting [8]), 9%; in assay [5] (at 50.0 µM) it was -20.8%; in assay [6] (setting [7]) it was -1%; in assay [6] (setting [8]) it was -1%; in assay [6] (at 50.0 µM), -12.3%.
Take `Cc1c2cnccc2c(C)c2c1c1ccccc1n2CCOC(=O)c1ccccc1`: the growth inhibition in assay [1] (setting [7]) is 9%; in assay [1] (setting [8]) it was 94% (active); in assay [1] (at 50.0 µM) it was 96.4% (active); in assay [2] (setting [7]), -4%; in assay [2] (setting [8]) it was 78% (active); in assay [2] (at 50.0 µM) it was 87.8% (active). In addition, the growth inhibition in assay [3] (setting [7]) is 1%; in assay [3] (setting [8]), 81% (active); in assay [3] (at 50.0 µM), 89.7% (active); in assay [4] (setting [7]), 39%; in assay [4] (setting [8]) it was 82% (active); in assay [4] (at 50.0 µM) it was 75.2% (active). In addition, the growth inhibition is 8% in assay [5] (setting [7]); 87% (active) in assay [5] (setting [8]); 90.3% (active) in assay [5] (at 50.0 µM); 10% in assay [6] (setting [7]); 87% (active) in assay [6] (setting [8]); 91.5% (active) in assay [6] (at 50.0 µM).
As to `CC(NNC(=S)N1CCCC1)c1cc2ccccc2cn1` (stereo not given), the growth inhibition in assay [1] (setting [7]) was 30%; in assay [1] (setting [8]) it was 99% (active); in assay [1] (at 50.0 µM), 89.2% (active); in assay [2] (setting [7]), 38%; in assay [2] (setting [8]), 99% (active); in assay [2] (at 50.0 µM), 90.8% (active). The growth inhibition is 62% in assay [3] (setting [7]); 98% (active) in assay [3] (setting [8]); 90.8% (active) in assay [3] (at 50.0 µM); 66% in assay [4] (setting [7]); 96% (active) in assay [4] (setting [8]); 90.3% (active) in assay [4] (at 50.0 µM). Moreover, the growth inhibition in assay [5] (setting [7]) was 64%; in assay [5] (setting [8]), 98% (active); in assay [5] (at 50.0 µM), 88.2% (active); in assay [6] (setting [7]), 34%; in assay [6] (setting [8]) it was 98% (active); in assay [6] (at 50.0 µM), 92.2% (active).
Regarding `Oc1cccc(-c2nc(-c3ccccc3)c(-c3ccccc3)[nH]2)c1`, the growth inhibition is 57% in assay [1] (setting [7]); 58% in assay [1] (setting [8]); 98.5% (active) in assay [1] (at 50.0 µM); -2% in assay [2] (setting [7]); 22% in assay [2] (setting [8]); 98.8% (active) in assay [2] (at 50.0 µM). Also, the growth inhibition in assay [3] (setting [7]) was 29%; in assay [3] (setting [8]), 69%; in assay [3] (at 50.0 µM) it was 53.1%; in assay [4] (setting [7]), 8%; in assay [4] (setting [8]) it was 22%; in assay [4] (at 50.0 µM), 99.2% (active). For the same molecule, the growth inhibition is 32% in assay [5] (setting [7]); 43% in assay [5] (setting [8]); 98.8% (active) in assay [5] (at 50.0 µM); 29% in assay [6] (setting [7]); 43% in assay [6] (setting [8]); 98.5% (active) in assay [6] (at 50.0 µM).
